From PubChem
Hits are enriched below; roughly 4.6% of the tested compounds scored in any of these assays.
Peg3 prom inh-1 = Peg3 promoter-driven luciferase inhibitors, primary screen, cell-based, HeLa, luciferase luminescence | HeLa PEG-Prom luciferase reporter, overnight | hit rate 1.7% among 360,000 | inhibition, % at 20 µM;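 active = inhibition of at least 50% at 20 µM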
Mdm2 MdmX PPI = inhibitors of human Mdm2-MdmX association, primary screen, cell-based, luminescence, split luciferase, SaOS-2, uHTS. Protein Mdm4 (Homo sapiens) + E3 ubiquitin-protein ligase Mdm2 (Homo sapiens), …. SaOS-2 split-luciferase Mdm2/MdmX complementation. inhibition, % at 8 µM. hit rate 3% among 330,000;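 active = inhibition of at least 50% at 8 µM in the primary screen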
ABHD5-PLIN5 inh = ABHD5-PLIN5 interaction inhibitors, primary screen, cell lysate, split luciferase complementation, luminescence; Perilipin-5 (Homo sapiens) + 1-acylglycerol-3-phosphate O-acyltransferase ABHD5 (Homo …; Split G. princeps luciferase complementation, 4 h; inhibition, % at 4 µM; hit rate 0.78% among 360,000; AID 602281, 2012;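 active = inhibition above the mean inhibition across every tested compound plus 3 SD, cut at about 22% in these data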
Target sequence (Q00G26 whole entry, looked up): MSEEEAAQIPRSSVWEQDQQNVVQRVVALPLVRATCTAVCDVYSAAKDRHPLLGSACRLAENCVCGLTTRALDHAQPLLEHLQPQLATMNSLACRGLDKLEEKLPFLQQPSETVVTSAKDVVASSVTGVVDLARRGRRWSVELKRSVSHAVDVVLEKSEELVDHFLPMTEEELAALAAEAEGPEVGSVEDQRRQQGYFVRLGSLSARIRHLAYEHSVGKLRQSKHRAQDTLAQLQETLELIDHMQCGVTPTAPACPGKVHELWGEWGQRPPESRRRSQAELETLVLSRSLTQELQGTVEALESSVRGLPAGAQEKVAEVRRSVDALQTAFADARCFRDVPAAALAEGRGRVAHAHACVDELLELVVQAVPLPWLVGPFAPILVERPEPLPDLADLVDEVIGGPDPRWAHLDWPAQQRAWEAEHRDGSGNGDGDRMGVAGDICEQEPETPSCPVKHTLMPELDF
Target sequence (Q8WTS1 whole entry, looked up): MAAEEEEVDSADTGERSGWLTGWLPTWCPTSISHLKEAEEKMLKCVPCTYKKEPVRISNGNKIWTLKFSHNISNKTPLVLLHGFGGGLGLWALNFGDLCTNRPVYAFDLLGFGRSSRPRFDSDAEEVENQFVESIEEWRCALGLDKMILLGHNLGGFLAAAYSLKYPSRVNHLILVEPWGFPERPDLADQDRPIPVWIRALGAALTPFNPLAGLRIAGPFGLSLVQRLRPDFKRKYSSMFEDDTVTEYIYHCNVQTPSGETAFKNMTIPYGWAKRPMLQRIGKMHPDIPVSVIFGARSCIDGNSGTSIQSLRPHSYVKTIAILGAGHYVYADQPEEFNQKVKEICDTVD
KKLEB tox = cytotoxicity in KKLEB CF airway cells, primary screen, cytotoxicity control for CF NF-kB inhibitor project, cell-based, uHTS, fluorescence assay plates; KKLEB CF airway cells viability, ATPlite luminescence, overnight; active compounds read low; cells stimulated with P. aeruginosa culture filtrate; activity change (cytotoxicity), % at 5 µM; hit rate 0.36% among 360,000;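 active = corrected activity change at or below -50% at 5 µM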
CF NFkB inh = inhibitors of PAF-induced NF-kB signaling, primary screen, cell-based, GFP fluorescence, uHTS | AID 588850, 2011 | inhibition, % at 5 µM | KKLEB NF-kB-GFP reporter, GFP fluorescence overnight | hit rate 0.86% among 360,000;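 active = at least 50% inhibition at 5 µM, scaled per plate between neutral and stimulator controls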;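 note: PAF is a Pseudomonas aeruginosa culture filtrate used as stimulus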
HIF-2a inh = HIF-2a reporter inhibitors, primary screen, luminescence, 786-0 RCC cells; hit rate 0.72% among 360,000; inhibition, % at 18.8 µM; 786-0 RCC cells HIF-2a reporter, luciferase luminescence, overnight;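 active = inhibition of the luminescence signal of 40% or more relative to plate controls, in a single-dose primary screen at 18.75 µM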
Mdm2 MdmX conf-1 = Mdm2-MdmX complex disruptors, retested hits, confirmation, luminescence, single concentration; Mdm2-MdmX binding, luminescent assay; shares compounds with Mdm2 MdmX PPI; inhibition, % at 8 µM; hit rate 55% among 10,000
Full FLuc ctr = full-length luciferase signal inhibition, confirmation, counter-screen for Mdm2/MdmX interaction inhibitor project, cell-based, single concentration, SaOS-2; hit rate 77% among 6,200; inhibition, % at 8 µM; AID 504607, 2011; shares compounds with Mdm2 MdmX PPI; SaOS-2 full-length luciferase counterscreen, luminescence;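 active = mean inhibition at 8 µM reaching about 37%, which flags the compound as non-specific, limit read from the data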;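 note: p53-null SaOS-2 cells with luciferase driven by a doxycycline-inducible promoter; compound on cells about two nights before reading with doxycycline added after day one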
Peg3 prom inh-2 = Peg3 promoter reporter inhibitors, retest, confirmation, cell-based, HeLa, luciferase reporter, single concentration. HeLa PEG-Prom luciferase reporter, luminescence, overnight. hit rate 84% among 1,300. shares compounds with Peg3 prom inh-1. inhibition, % at 20 µM;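 active = at 20 µM dose, 40% or more inhibition averaged across four replicates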
CF NFkB inh conf = inhibitors of PAF-induced NF-kB signaling, retest, confirmation, cell-based, GFP fluorescence, single concentration. shares compounds with CF NFkB inh. KKLEB CF airway cells, overnight. inhibition, % at 5 µM. hit rate 64% among 1,300. AID 602472, 2012;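 note: stimulus PAF is a Pseudomonas aeruginosa filtrate and not platelet activating factor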
ABHD5-PLIN5 conf = ABHD5-PLIN5 interaction inhibitors, confirmation, biochemical, luminescence | shares compounds with ABHD5-PLIN5 inh | inhibition, % at 4 µM | hit rate 67% among 2,200; in the data active = inhibition above about 23%
HNF4 counter = HNF4 dimerization inhibitors, counter-screen for ABHD5-PLIN5 interaction inhibitor project, biochemical, split-luciferase complementation, luminescence; shares compounds with ABHD5-PLIN5 inh; inhibition, % at 4 µM; hit rate 77% among 2,200; AID 651674, 2012;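 active = mean inhibition across replicate wells exceeding the computed hit threshold, cut at about 13% in these data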;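 note: light from luciferase halves that rejoin when HNF4 fusion proteins dimerize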
Mdm2 MdmX conf-2 = retested Mdm2-MdmX interaction blockers, confirmation, cell-based, luminescence, single concentration, set 2. shares compounds with HIF-2a inh. SaOS-2 split-luciferase Mdm2/MdmX complementation. inhibition, % at 8 µM. hit rate 99% among 740;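 active = mean inhibition of the luminescence signal across two replicates at or above 26 percent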
HIF-2a inh conf = HIF-2a reporter inhibitor retest, confirmation, luminescence, 786-0 RCC cells | shares compounds with HIF-2a inh | HIF-2a luciferase reporter luminescence, overnight | inhibition, % at 18.8 µM | hit rate 56% among 1,800 | AID 651580, 2012;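 active = mean inhibition across four replicates of at least 40 percent at the single tested concentration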
HIF-1a counter = HIF-1a luciferase reporter signal reduction – MiaPaCa-2 cells, single concentration, counter-screen for HIF-2a inhibitor project, confirmation | hit rate 72% among 1,800 | shares compounds with HIF-2a inh | AID 651589, 2012 | inhibition, % at 18.8 µM | MiaPaCa-2 HIF-1a luciferase reporter, desferoxamine, overnight;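 active = mean inhibition of the reporter signal across four replicates at the single tested dose of 50% or more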
Numbers stand for hits; i = inactive; nt = no result given; ! = a repeat was not active. Cut-off read from the data, not from the text of the source, unless noted: active = inhibition above about 40%; inactive = the rest.

SMILES	Peg3 prom inh-1	Mdm2 MdmX PPI	ABHD5-PLIN5 inh	KKLEB tox	CF NFkB inh	HIF-2a inh	Mdm2 MdmX conf-1	Full FLuc ctr	HIF-2a inh conf	HIF-1a counter	others
C=CCSc1nc2ccccc2n1C(=O)/C=C/c1cc(OC)c(OC)c(OC)c1	98	100	43	i	91	83	95	i	88	106	ABHD5-PLIN5 conf=88;HNF4 counter=72
CC(CCc1ccccc1)NC(=O)COC(=O)c1ccc(S(C)(=O)=O)c([N+](=O)[O-])c1 (stereo not drawn)	102	81	i	-64	91	50	83	55	i	97	Peg3 prom inh-2=97;Mdm2 MdmX conf-2=102
Cc1ccc(C(=O)n2c(N)nc3ccccc32)cc1	80	52	i	i	i	42	44	98	69	87	Peg3 prom inh-2=i
C=CCn1c(O)c2ccc(C(=O)N=NC(=O)COc3ccc(OC)cc3)cc2c1O	i	i	i	i	i	i	nt	nt	nt	nt
CCCCCCCCCn1c2c(c(=N)c3c1CCC3)CCC2	66	95	i	-62	55	i	93	55	nt	nt	Mdm2 MdmX conf-2=101
COc1cc(C(=O)N(C)CCOc2ccc(C)cc2)ccc1OC1CCN(C(C)=O)CC1	i	i	i	i	i	i	nt	nt	nt	nt
CC(C)C[C@H](NC(=O)c1nc[nH]c1C(=O)N1CCN(C(=O)OC(C)(C)C)CC1)C(=O)OC(C)(C)C	i	90.9	i	i	i	i	80.6	52.6	nt	nt	Mdm2 MdmX conf-2=99.2
CCC(C)c1ccccc1NC(=O)c1cccc(-n2cnnn2)c1 (stereo not drawn)	i	i	i	i	i	i	nt	nt	nt	nt
CCn1c(C)cc(C(=O)COC(=O)c2ccccc2[N+](=O)[O-])c1C	94	96	i	-67	i	82	96	53	87	87	Peg3 prom inh-2=91;Mdm2 MdmX conf-2=98
CC1CCC(C(C)C)C(OC(=O)Cn2c(-c3ccc(Br)cc3)[n+](C)c3ccccc32)C1 (stereo not drawn)	96!	100	i	-57!	54	i	95	57	nt	nt	Mdm2 MdmX conf-2=103
COc1ccc(Cl)cc1NC(=O)CN(C)C(=O)c1cccc2cccnc12	i	i	i	i	i	i	nt	nt	nt	nt
